WT yeast gro inh = growth inhibition of WT yeast, mitochondrial fusion screen; mitochondrial fusion phenotypic screen, WT strain; inhibition, % at 10 µM; 190,000 tested, 2.1% active; AID 1362; in the data active = inhibition above about 58%; tested in S. cerevisiae
Calpain2 inh = calpain II (pig) inhibition. purified calpain II, fluorogenic peptide substrate, 30 min. AID 1236. 220,000 tested, 0.37% active. inhibition, % at 16 µM;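 active = inhibition above about 50%, limit read from the data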
ROMK mod = modulates human ROMK potassium channel activity; Tet-inducible ROMK, thallium flux fluorescence; actives lie on both sides; B-score at 10 µM; 130,000 tested, 2% active; AID 1918;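 active = signal ratio slope over the read window, or its plate-corrected B-score, at least 3 SD from the plate mean, either direction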;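 note: B-score of the F/F0 ratio slope over 7 to 12 s after thallium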
Target sequence (P48048 whole entry, looked up): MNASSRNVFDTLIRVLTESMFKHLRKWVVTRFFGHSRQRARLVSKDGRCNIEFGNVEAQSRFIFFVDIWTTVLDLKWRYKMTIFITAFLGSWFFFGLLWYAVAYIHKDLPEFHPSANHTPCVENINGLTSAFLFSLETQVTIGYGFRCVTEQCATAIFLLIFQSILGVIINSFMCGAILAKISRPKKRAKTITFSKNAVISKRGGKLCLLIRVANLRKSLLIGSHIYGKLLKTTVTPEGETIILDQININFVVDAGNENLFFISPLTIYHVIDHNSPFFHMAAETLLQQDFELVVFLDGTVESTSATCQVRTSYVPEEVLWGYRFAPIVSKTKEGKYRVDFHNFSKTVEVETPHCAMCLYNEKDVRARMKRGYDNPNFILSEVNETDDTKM
Cl transport mod = KCC2 (human) Cl- transport modulation; 190,000 tested, 2.2% active; KCC2 cells, thallium flux FluoZin-2 fluorescence; Q9H2X9; AID 1456; B-score of Tl+ flux slope (higher = more flux/activation; lower = inhibition) at 10 µM;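 active = thallium flux slope and its plate-corrected score both differing from the plate sample mean at a set confidence after two filtering rounds, in either direction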;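 note: slope of fluorescence scaled to starting intensity during 10 to 20 s after thallium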
L major viab = reduces viability of Leishmania major promastigotes; resazurin fluorescence viability; inhibition, % at 10 µM; 200,000 tested, 9% active; in the data active = inhibition above about 50%;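 note: promastigotes grown with compound for 44 hours at 28 °C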
KCC2 sec1 = confirmation of human KCC2 transport modulators. 3,700 tested, 15% active. shares compounds with Cl transport mod. HEK293-KCC2, thallium flux, FluoZin2 fluorescence; hits give high values. normalised thallium flux (F/F0 slope) at 10 µM. AID 1713;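 active = thallium flux slope above the same plate's solvent-only control mean plus 3 SD; inconclusive = the two replicate wells disagree; inactive = no significant difference from solvent-only control wells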
KCC2 bumet counter = thallium flux persisting under bumetanide in KCC2 cells, counter-screen secondary assay. shares compounds with Cl transport mod. normalized thallium flux at 10 µM. HEK293-KCC2 + bumetanide/ouabain, thallium flux FluoZin2; hits give high values. 3,700 tested, 49% active;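 active = thallium entry rate above the same plate's blocked-transporter control wells by more than 3 SD; inconclusive = the two repeat wells disagree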;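 note: raw slope of fluorescence over initial fluorescence between 10 and 20 s after thallium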
KCC2 secondary2 = KCC2 (human) modulation, second secondary assay | HEK293-KCC2, thallium flux FluoZin2 fluorescence; actives lie on both sides; F/F0 rise rate, 10–20 s post-thallium | normalized thallium flux at 10 µM | 3,700 tested, 23% active | shares compounds with Cl transport mod;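 active = thallium flux slope more than 3 SD above or below the plate's solvent-only control mean, mostly below; inconclusive = the two repeat wells disagreed; inactive = no significant shift from solvent-only controls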
HEK counter1 = counter-screen for KCC2 modulators: effect in parental HEK293 cells; thallium flux rate (normalised fluorescence) at 10 µM; AID 1716; 3,700 tested, 46% active; thallium flux FluoZin2, ouabain; baseline-ratio fluorescence slope, 10–20 s after thallium; shares compounds with Cl transport mod;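 active = thallium flux rate significantly above the same plate's solvent-only control wells, beyond their mean plus 3 SD; inconclusive = the two replicate wells gave conflicting results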
KCC2 retest ouab = modulates human KCC2 on retest with ouabain; shares compounds with Cl transport mod; HEK293-KCC2, thallium flux FluoZin2 fluorescence; bidirectional: low = inhibitor, high = activator; raw Tl+ flux slope (below DMSO = inhibition, above = activation) at 10 µM; 3,700 tested, 48% active; AID 1717;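 active = thallium flux slope beyond 3 SD from same-plate DMSO control mean in most replicates, usually higher, sometimes lower; inconclusive = repeat tests gave conflicting results; inactive = no significant difference from controls in most replicates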;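 note: slope of initial-normalized fluorescence between seconds 10 and 20 after thallium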
HEK counter2 = parental HEK flux effect, counter-screen 2. 3,700 tested, 33% active. HEK293 parental, thallium flux FluoZin-2 fluorescence slope. thallium flux slope at 10 µM. shares compounds with Cl transport mod. AID 1718;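 active = thallium flux slope above the same plate's solvent-control mean plus 3 SD in both duplicate wells; inconclusive = duplicate wells that disagreed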;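 note: run without ouabain in cells lacking the KCC2 cotransporter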
Large screens that a line does not name were inactive (follow-up assays come after a bar, where shown). Rows were chosen to be rich in hits. Some 12% of all compounds tested hit in one or more screens of this group.

CCOc1ccc2[nH]c(=O)c(C(c3nnnn3C3CCCCC3)N3CCN(C)CC3)cc2c1 (configuration not stated)	none (no result: ROMK mod)
Cc1ccc(-c2ccc(/C=N/NC(N)=S)o2)cc1	Cl transport mod 5 (no result: WT yeast gro inh, ROMK mod, L major viab) | KCC2 sec1 inactive | KCC2 bumet counter 0.012 | KCC2 secondary2 inactive | HEK counter1 0.01 | KCC2 retest ouab inconclusive | HEK counter2 inconclusive
CCC(Oc1ccccc1)C(=O)Nc1ccccn1 (configuration not stated)	none (no result: ROMK mod)
Cc1ccc(S(=O)(=O)Oc2ccccc2/C=C2\SC(=O)NC2=O)cc1	Cl transport mod -6 | KCC2 sec1 inconclusive | KCC2 bumet counter inactive | KCC2 secondary2 0.024 | HEK counter1 0.0066 | KCC2 retest ouab 0.015 | HEK counter2 inactive
CCC[N+](CC#Cc1ccccc1)(CCC)CC(=O)OC	none
CCOc1ccc(C(CC(=O)O)NC(=O)C(Sc2ccccc2)c2ccccc2)cc1 (configuration not stated)	Cl transport mod -4 | KCC2 sec1 inactive | KCC2 bumet counter inconclusive | KCC2 secondary2 0.023 | HEK counter1 inactive | KCC2 retest ouab inconclusive | HEK counter2 inactive
O=C(Nc1ccccc1C(=O)Nc1nnc(C(F)(F)F)s1)c1ccccc1	Cl transport mod 3.19 (no result: WT yeast gro inh, ROMK mod, L major viab) | KCC2 sec1 inconclusive | KCC2 bumet counter 0.022 | KCC2 secondary2 inactive | HEK counter1 inconclusive | KCC2 retest ouab inactive | HEK counter2 inactive
CCn1c(N2CCC(Cc3ccccc3)CC2)nc2c1c(=O)[nH]c(=O)n2C	Cl transport mod -3.1 (no result: ROMK mod) | KCC2 sec1 inactive | KCC2 bumet counter inactive | KCC2 secondary2 inactive | HEK counter1 0.0061 | KCC2 retest ouab 0.016 | HEK counter2 inactive
Cc1c(C(=O)NCCSCc2ccc(F)cc2)cnn1-c1ccc(Cl)cc1	Cl transport mod -3.83 (no result: WT yeast gro inh, ROMK mod, L major viab) | KCC2 sec1 inactive | KCC2 bumet counter inactive | KCC2 secondary2 inconclusive | HEK counter1 inactive | KCC2 retest ouab 0.0169 | HEK counter2 inactive
C/C(=N\NC(=S)Nc1cccc(C)c1)c1cc2ccccc2o1	Cl transport mod 26.2, L major viab 89.5 | KCC2 sec1 inactive | KCC2 bumet counter 0.0772 | KCC2 secondary2 0.051 | HEK counter1 0.0379 | KCC2 retest ouab 0.0583 | HEK counter2 0.041
Cc1ccccc1NC(=O)c1cc([N+](=O)[O-])ccc1NCCN1C(=O)CCC1=O	none
Cc1ccc(NC(=O)/C=N/OCC(=O)NCc2ccccc2Cl)cc1	none (no result: WT yeast gro inh, L major viab)
Cc1ccc(C)c(NC(=S)N/N=C2\CCc3ccccc32)c1	Cl transport mod 24 (no result: WT yeast gro inh, L major viab) | KCC2 sec1 0.014 | KCC2 bumet counter 0.075 | KCC2 secondary2 inactive | HEK counter1 0.071 | KCC2 retest ouab 0.043 | HEK counter2 0.018
COC(=O)C1=C(C)N(CCc2c[nH]c3ccccc23)C(=O)C1	none
CCCN1CCN(CCCNC(=S)Nc2ccc3nc(N4CCN(CC)CC4)cc(C)c3c2)CC1	none
O=C(Cn1c(-c2ccccc2)noc1=O)N1CCC(Cc2ccccc2)CC1	Cl transport mod -5.16 | KCC2 sec1 inactive | KCC2 bumet counter inactive | KCC2 secondary2 0.028 | HEK counter1 inactive | KCC2 retest ouab 0.0152 | HEK counter2 inactive
Cc1[nH]n(-c2ccccc2)c(=O)c1C=Nc1cccc(F)c1	Cl transport mod 4.64 (no result: WT yeast gro inh, ROMK mod, L major viab) | KCC2 sec1 inactive | KCC2 bumet counter 0.033 | KCC2 secondary2 inactive | HEK counter1 0.0164 | KCC2 retest ouab inactive | HEK counter2 inconclusive
O=C(COC(=O)c1ccc(Br)cc1)NCCN1C(=O)CSC1=O	none (no result: Cl transport mod)
N#Cc1ccsc1NC(=O)c1ccc(Cl)c([N+](=O)[O-])c1	Cl transport mod -5.33 (no result: WT yeast gro inh, ROMK mod, L major viab) | KCC2 sec1 inactive | KCC2 bumet counter inactive | KCC2 secondary2 0.0224 | HEK counter1 inactive | KCC2 retest ouab inconclusive | HEK counter2 inactive
CN(C)/C=C(\C=O)c1cccc(Cl)c1	none
O=C(OCC(=O)N1CCN(C(=O)c2ccco2)CC1)c1ccccc1	none
CCOC(=O)N1CCC(Nc2c(NCCCN3CCN(C4CCCCC4)CC3)c(=O)c2=O)CC1	none
COc1ccc(OC)c(NC(=O)C(Sc2ccccc2)c2ccccc2)c1 (configuration not stated)	none (no result: ROMK mod, Cl transport mod) | KCC2 sec1 inactive | KCC2 bumet counter inactive | KCC2 secondary2 inactive | HEK counter1 inactive | KCC2 retest ouab inactive | HEK counter2 inactive
Cc1sc2nc(SCc3nnc(-c4cccs4)o3)n(C3CCCC3)c(=O)c2c1C	Cl transport mod 10.3 | KCC2 sec1 0.0165 | KCC2 bumet counter 0.0461 | KCC2 secondary2 inactive | HEK counter1 0.019 | KCC2 retest ouab inactive | HEK counter2 0.014
O=C1c2ccccc2NC(c2ccc(Cl)cc2Cl)N1O (configuration not stated)	Cl transport mod 3.84, L major viab 70.0 (no result: ROMK mod) | KCC2 sec1 inactive | KCC2 bumet counter 0.0209 | KCC2 secondary2 inactive | HEK counter1 0.00946 | KCC2 retest ouab inactive | HEK counter2 inactive
COc1ccc(NC(=O)N2CCN(S(C)(=O)=O)CC2)c(OC)c1	none
Oc1ccc(-c2csc(-c3ccccc3)n2)cc1O	Cl transport mod -4.4, L major viab 59 (no result: ROMK mod) | KCC2 sec1 inactive | KCC2 bumet counter inconclusive | KCC2 secondary2 inactive | HEK counter1 inactive | KCC2 retest ouab 0.021 | HEK counter2 inactive
Cc1ccc(C(=O)OCc2c(C)noc2C)cc1NC(=O)c1ccco1	none
COC(=O)c1cnn(-c2ccccc2)c1/C=N/NC(=S)Nc1ccccc1	Cl transport mod 9.2 (no result: WT yeast gro inh, L major viab) | KCC2 sec1 inactive | KCC2 bumet counter 0.019 | KCC2 secondary2 inactive | HEK counter1 0.012 | KCC2 retest ouab 0.029 | HEK counter2 inactive
CC1=C(C(=O)OC2CCCCC2)C(c2cccnc2)n2nnnc2N1 (configuration not stated)	none
CCC(CC)NC(=O)COC(=O)c1ccc(NS(=O)(=O)c2ccc3c(c2)OCCO3)cc1	Cl transport mod 2.71 | KCC2 sec1 inactive | KCC2 bumet counter inactive | KCC2 secondary2 inactive | HEK counter1 inactive | KCC2 retest ouab inactive | HEK counter2 0.0104
CCc1ccccc1NNC(=O)c1snnc1C	Cl transport mod 5 (no result: WT yeast gro inh, ROMK mod, L major viab) | KCC2 sec1 inactive | KCC2 bumet counter 0.0084 | KCC2 secondary2 inactive | HEK counter1 inactive | KCC2 retest ouab inactive | HEK counter2 inactive
CC1(CCc2ccccc2)NC(=O)N(Cc2nnc(-c3ccccc3Br)o2)C1=O (configuration not stated)	none (no result: Cl transport mod) | KCC2 sec1 inactive | KCC2 bumet counter inactive | KCC2 secondary2 0.024 | HEK counter1 inactive | KCC2 retest ouab 0.016 | HEK counter2 inactive
